Data on 40 compounds can be found in PubChem BioAssay (NCI).

Where “and” joins values, the source holds several entries; their conditions need not be identical. Identical values can stand only once. This is part of a sample that, as a whole, favours compounds with a hit. Of some 79,000 tested, about 15% had one in any assay. Unmarked numbers belong to inactive results. Cut-off read from the data, not from the text of the source: active = growth inhibition above about 70%; inactive = the rest.

A short description of the first assay: NCI Yeast Anticancer Drug Screen. Data for the cln2 rad14 strain (AID 165).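 Note: 0% = growth equal to vehicle treated cultures.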 Conditions: S. cerevisiae cln2 rad14 strain, at 50.0 µM, active compounds read high. Summed up: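 Compounds are applied to the cln2 rad14 yeast strain, and growth is then compared with that of vehicle-treated cultures to give inhibition.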
On to `CCC[As](=O)(O)CC(C)C`, for which the growth inhibition is 13.2%.
Consider `CCCOC(=O)c1cncn1C(C)c1ccccc1` (stereo not given), for which the growth inhibition was 10.7%.
`C/C=C/CC1(C(C)C)C(=O)NC(=O)NC1=O`: the growth inhibition is 3.8% and 10.6%.
Still for that read-out and setting: the same measure for `NC(N)=NCCCCCCCCCCN=C(N)N`: 8.4%.
Regarding `O=C(Nc1ccc(S(=O)(=O)Nc2ccc(N=Nc3ccc(N=Nc4ccccc4)cc3)cc2)cc1)C(N1CC1)(N1CC1)N1CC1`, the growth inhibition is 9.05%.
With `CC1(C)C=C(NC(=O)N2CC2)C(C)(C)N1O`, the growth inhibition was 9.75%.
Still for that read-out and setting: in the case of `CC1=CC(=O)NP(=O)(Oc2ccc(C)cc2)N1` (stereo not given) it was -0.75%; in that of `CCCN(CCC)C(=O)CCl`, 3.3%.
Still for that read-out and setting: in the case of `O=[P+](O)c1ccccc1` it was 5.9% and 0.6%; in that of `CN(C)CCNC(=O)c1ccc([N+](=O)[O-])c(C(C)(C)C(=O)Nc2ccc(N(CCCl)CCCl)cc2)c1`, -44.2%; in that of `CCCC(C)COC(=O)Cc1ccccc1` (stereo not given), -27.9%.
For the compound `CCCCOC1OCN(C2CCCCC2)CC1(C)C` (stereo not given), the growth inhibition was 13.7%.
Still for that read-out and setting: in the case of `CN(C)P1P(N(C)C)P(N(C)C)P1N(C)C` (stereo not given) it was -58.7%; in that of `C[CH2][Sn]([CH2]C)([CH2]C(=O)OC)[CH2]C(=O)OC`, 11.7%.
Regarding `CCCP(=S)(CCC)P(=S)(CCC)CCC`, the growth inhibition was -2.75%.
Same read-out and setting: the same measure for `CCC[N+](CCC)(CCC)CCC.[Ni+2].[SH2+]C([SH2+])=Nc1ccccc1.[SH2+]C([SH2+])=Nc1ccccc1`: -20.9%; for `CC(C)c1ccc(-n2c(=S)[nH]c3ccccc3c2=O)cc1`: -25%; for `C=CC(=O)NCO`: -20.4%.
The same measure, in the same setting: in the case of `CCNC(=O)C(C)Br` (stereo not given) it was -3.55%; in that of `O=C1CCP(c2ccccc2)(c2ccccc2)(c2ccccc2)O1`, 25.7%; in that of `O=C(N/N=C/c1cc(Br)cc(Br)c1[O-])c1ccccc1O.O=C(N/N=C/c1cc(Br)cc(Br)c1[O-])c1ccccc1O.[Cl-].[Fe+3]`, -30.1%.
`CC12CCC3C(CCC4(O)C=CCCC34C=O)C1(O)CC(O)C2c1ccc(=O)oc1` (stereo not given): the growth inhibition was -15.8%.
On the same count and under the same terms, the same measure for `COc1cc2c(cc1OC)C13CCN4CC5=CCOC6CC(=O)N2C1C6C5CC43` (stereo not given): 4%.
For `NC(=O)OCC(O)c1ccccc1` (stereo not given), the growth inhibition was -27.8%.
Still for that read-out and setting: in the case of `Clc1ccc([As](c2ccc(Cl)cc2)c2ccc(Cl)cc2)cc1` it was 13.7%; in that of `COc1ccc2c3c1O[C@]1(C)C34CCN(C)C(C2)C42C=C[C@@]1(OC)c1c(O)ccc(O)c12`, 7.9%.
Same read-out and setting: in the case of `CCOP(=S)(OCC)OP(=O)(CC)CC` it was 4.4%.
Still for that read-out and setting: the same measure for `Cc1ccc(NC(=O)C(=O)C2C(=O)NC(=O)NC2=O)cc1C`: 3.85%; for `O=C(Nc1ccc(O)cc1)c1c(O)[nH]c(=S)[nH]c1=O`: -56.5%; for `NCCCNCCCN`: -4.3%.
Consider `COc1cccc(N2C(=O)C3C(C2=O)C2(Cl)C(Cl)=C(Cl)C3(Cl)C2(Cl)Cl)c1` (stereo not given), for which the growth inhibition is 10.1%.
As to `COCCCNP(=O)(OC(C)C)OC(C)C`, the growth inhibition is 5.8%.
Same read-out and setting: in the case of `CCCCCCCCCCCCCCCCCC(=O)NC(CC(=O)OCCCCCC)c1ccc(N(CCCl)CCCl)cc1` (stereo not given) it was -6.5%; in that of `CC(=O)Oc1ccc([As](=O)(O)O)cc1`, -11.8%; in that of `[Cl][Pd]([Cl])([Cl])[Cl].[NH-]CC[NH-].[NH-]CC[NH-].[Pd+2]`, -3.5%.
As to `CC1(O)CCC(O)CC1CC(=O)O` (stereo not given), the growth inhibition is 22.1%.
The same measure, in the same setting: in the case of `CCCCCC[C@@H](O)[C@@H]1C2=C(C[C@H]([C@H](O)[C@@H]3CC=CC(=O)O3)CC3=C(C(=O)OC3=O)[C@@H]1O)C(=O)OC2=O` it was 9.5%; in that of `CCCCCCOC(=O)C(N)Cc1ccc(OC)c(N(CCCl)CCCl)c1` (stereo not given), 5.7%.
Turning to `CC1CCC2NCCNC2C1` (stereo not given), the growth inhibition is 5.35%.
In the case of `CCOC(=O)C(Cc1ccc(N(CCCl)CCCl)cc1)NC(=O)C(N)CO` (stereo not given), the growth inhibition was -1.3%.

The nature of a further assay: NCI Yeast Anticancer Drug Screen. Data for the bub3 strain (AID 167). To be noted: S. cerevisiae bub3 mutant strain, at 50.0 µM, active compounds read high. Summed up: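 Mutant yeast screening strain plus compound; vehicle-treated cultures serve as the 0% inhibition reference.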
In the case of `CCC[As](=O)(O)CC(C)C`, the growth inhibition was -0.4%.
Take `CCCOC(=O)c1cncn1C(C)c1ccccc1` (stereo not given): the growth inhibition was 35.6%.
Still for that read-out and setting: the same measure for `C/C=C/CC1(C(C)C)C(=O)NC(=O)NC1=O`: -1.25% and 1.2%; for `NC(N)=NCCCCCCCCCCN=C(N)N`: -2.35%.
Same read-out and setting: the same measure for `O=C(Nc1ccc(S(=O)(=O)Nc2ccc(N=Nc3ccc(N=Nc4ccccc4)cc3)cc2)cc1)C(N1CC1)(N1CC1)N1CC1`: -3.8%; for `CC1(C)C=C(NC(=O)N2CC2)C(C)(C)N1O`: 34.8%.
Consider `CC1=CC(=O)NP(=O)(Oc2ccc(C)cc2)N1` (stereo not given), for which the growth inhibition was -25.3%.
Same read-out and setting: the same measure for `CCCN(CCC)C(=O)CCl`: -4.55%; for `O=[P+](O)c1ccccc1`: -4.65% and -2%; for `CN(C)CCNC(=O)c1ccc([N+](=O)[O-])c(C(C)(C)C(=O)Nc2ccc(N(CCCl)CCCl)cc2)c1`: -10.8%.
On the same count and under the same terms, in the case of `CCCC(C)COC(=O)Cc1ccccc1` (stereo not given) it was 4.3%; in that of `CCCCOC1OCN(C2CCCCC2)CC1(C)C` (stereo not given), 36.8%.
Take `CN(C)P1P(N(C)C)P(N(C)C)P1N(C)C` (stereo not given): the growth inhibition was -7.5%.
On the same count and under the same terms, in the case of `C[CH2][Sn]([CH2]C)([CH2]C(=O)OC)[CH2]C(=O)OC` it was 14.4%.
On to `CCCP(=S)(CCC)P(=S)(CCC)CCC`, for which the growth inhibition is 18%.
Same read-out and setting: the same measure for `CCC[N+](CCC)(CCC)CCC.[Ni+2].[SH2+]C([SH2+])=Nc1ccccc1.[SH2+]C([SH2+])=Nc1ccccc1`: 4.7%; for `CC(C)c1ccc(-n2c(=S)[nH]c3ccccc3c2=O)cc1`: -5.7%; for `C=CC(=O)NCO`: 3.6%.
Take `CCNC(=O)C(C)Br` (stereo not given): the growth inhibition was 6.5%.
On the same count and under the same terms, in the case of `O=C1CCP(c2ccccc2)(c2ccccc2)(c2ccccc2)O1` it was 14.3%; in that of `O=C(N/N=C/c1cc(Br)cc(Br)c1[O-])c1ccccc1O.O=C(N/N=C/c1cc(Br)cc(Br)c1[O-])c1ccccc1O.[Cl-].[Fe+3]`, 12.1%.
Same read-out and setting: the same measure for `CC12CCC3C(CCC4(O)C=CCCC34C=O)C1(O)CC(O)C2c1ccc(=O)oc1` (stereo not given): -53.9%.
For the compound `COc1cc2c(cc1OC)C13CCN4CC5=CCOC6CC(=O)N2C1C6C5CC43` (stereo not given), the growth inhibition was -8.6%.
For `NC(=O)OCC(O)c1ccccc1` (stereo not given), the growth inhibition is -19.9%.
Same read-out and setting: in the case of `Clc1ccc([As](c2ccc(Cl)cc2)c2ccc(Cl)cc2)cc1` it was 30.5%; in that of `COc1ccc2c3c1O[C@]1(C)C34CCN(C)C(C2)C42C=C[C@@]1(OC)c1c(O)ccc(O)c12`, -10.6%.
In the case of `CCOP(=S)(OCC)OP(=O)(CC)CC`, the growth inhibition is 9.2%.
For the compound `Cc1ccc(NC(=O)C(=O)C2C(=O)NC(=O)NC2=O)cc1C`, the growth inhibition was -19.9%.
Still for that read-out and setting: in the case of `O=C(Nc1ccc(O)cc1)c1c(O)[nH]c(=S)[nH]c1=O` it was 1.7%; in that of `NCCCNCCCN`, 7.85%; in that of `COc1cccc(N2C(=O)C3C(C2=O)C2(Cl)C(Cl)=C(Cl)C3(Cl)C2(Cl)Cl)c1` (stereo not given), 19.4%.
On the same count and under the same terms, the same measure for `COCCCNP(=O)(OC(C)C)OC(C)C`: 9.2%; for `CCCCCCCCCCCCCCCCCC(=O)NC(CC(=O)OCCCCCC)c1ccc(N(CCCl)CCCl)cc1` (stereo not given): -3.9%; for `CC(=O)Oc1ccc([As](=O)(O)O)cc1`: 10.4%.
On the same count and under the same terms, in the case of `[Cl][Pd]([Cl])([Cl])[Cl].[NH-]CC[NH-].[NH-]CC[NH-].[Pd+2]` it was 26.4%; in that of `CC1(O)CCC(O)CC1CC(=O)O` (stereo not given), -0.15%; in that of `CCCCCC[C@@H](O)[C@@H]1C2=C(C[C@H]([C@H](O)[C@@H]3CC=CC(=O)O3)CC3=C(C(=O)OC3=O)[C@@H]1O)C(=O)OC2=O`, 16.7%.
As for `CCCCCCOC(=O)C(N)Cc1ccc(OC)c(N(CCCl)CCCl)c1` (stereo not given), the growth inhibition is -1.6%.
Consider `CC1CCC2NCCNC2C1` (stereo not given), for which the growth inhibition is 0.65%.
Same read-out and setting: the same measure for `CCOC(=O)C(Cc1ccc(N(CCCl)CCCl)cc1)NC(=O)C(N)CO` (stereo not given): 12.3%.
